According to PubChem BioAssay (NCI):
This is part of a sample that, as a whole, favours compounds with a hit. Of some 83,000 tested, about 20% had one in any assay.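 Negative percent growth values reflect cell death: -40 means 40% of the cells present at the start died, and -100 means all died.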 The source made the active and inactive calls. Rule for the calls: active = growth percent below 10; inactive = the rest.

Experiments:
Assay in all cases: NCI-60 one-dose screen, 48 h (100 = growth as untreated, 0 = no growth, -100 = all killed)
Conditions in all cases: 10 µM unless noted
[1] = system: SR leukemia
[2] = system: RPMI-8226 leukemia
[3] = system: OVCAR-8 ovarian
[4] = system: OVCAR-5 ovarian
[5] = system: OVCAR-4 ovarian
[6] = system: SK-OV-3 ovarian
[7] = system: IGROV1 ovarian
[8] = system: OVCAR-3 ovarian
[9] = system: HS 578T breast
[10] = system: NCI/ADR-RES ovarian
[11] = system: T-47D breast
[12] = system: BT-549 breast
[13] = system: MDA-MB-435 melanoma
[14] = system: SW-620 colon
[15] = system: MCF7 breast
[16] = system: HCT-116 colon
[17] = system: HCC-2998 colon
[18] = system: KM12 colon

Measured: growth

Cc1ccc(C2C3CC4CCCCC4N3[C@@]3(C(=O)Nc4cc(Cl)ccc43)C2C(=O)c2nc3ccccc3[nH]2)cc1 (stereo partly specified)
active: [2] 9.27%
inactive: [1] 21.2% | [3] 56.7% | [4] 49% | [5] 30.6% | [6] 77.6% | [7] 26.4% | [8] 33.4% | [9] 61% | [10] 41.7% | [11] 27.4% | [12] 52.8% | [13] 26.5% | [14] 29.8% | [15] 13.8% | [16] 19.5% | [17] 38.4% | [18] 38%

CCOC(=O)c1ccc(Nc2ccnc(SCC(=O)c3ccc(C#N)cc3)n2)cc1
active: [11] 9.84%
inactive: [1] 54.1% | [2] 20.4% | [3] 22.8% | [4] 107% | [5] 65.2% | [6] 101% | [7] 79% | [8] 79.1% | [9] 92.1% | [10] 41.5% | [12] 50.1% | [13] 68.4% | [14] 89.8% | [15] 67% | [16] 71.8% | [17] 103% | [18] 54.5%

OC(c1ccccc1)c1ccccn1 (stereo unspecified)
inactive: [1] 99.1% | [2] 101% | [3] 95.9% | [4] 108% | [5] 116% | [6] 92% | [7] 106% | [8] 105% | [9] 91% | [10] 110% | [11] 87.4% | [12] 93.4% | [13] 104% | [14] 102% | [15] 102% | [16] 103% | [17] 104% | [18] 102%

O=C1c2ccccc2C(=O)c2c(NCCN=Cc3ccccc3O)cccc21
inactive: [2] 78.8% | [3] 21% | [4] 78.9% | [5] 72.1% | [6] 56.9% | [7] 51.9% | [8] 72.3% | [9] 43.4% | [10] 59.9% | [11] 63.6% | [12] 73.4% | [13] 71.5% | [14] 35.4% | [15] 32.4% | [16] 15.4% | [17] 30.9% | [18] 48.7%
active: [1] -33.2%

CCCCCN1C=C/C(=C\C(=O)N(C)c2ccc(Br)cc2)c2ccccc21
inactive: [1] 90.5% | [2] 89.1% | [3] 89.4% | [4] 104% | [5] 84.4% | [6] 96.8% | [7] 96.3% | [8] 98.8% | [9] 98.6% | [10] 100% | [11] 84.3% | [12] 108% | [13] 101% | [14] 94.4% | [15] 91% | [16] 80.7% | [17] 102% | [18] 103%

C#CCNC(=O)[C@H](Cc1ccccc1)NC(=O)[C@]12CC[C@@H](C(=C)C)[C@@H]1[C@H]1CC[C@@H]3[C@@]4(C)Cc5c([nH]c6ccccc56)C(C)(C)[C@@H]4CC[C@@]3(C)[C@]1(C)CC2
inactive: [1] 88.5% | [2] 82.9% | [3] 96.5% | [4] 95.8% | [5] 108% | [6] 95.4% | [7] 110% | [8] 96.5% | [9] 113% | [10] 97.2% | [11] 75.3% | [12] 105% | [13] 105% | [14] 111% | [15] 85.3% | [16] 85.9% | [17] 109% | [18] 103%

COc1ccc(/C=C/c2n[nH]c3ccc(N4CCOC4=O)cc23)cc1
active: [1] 2.85% | [2] -14.9% | [7] 8.62% | [8] 4.56% | [9] 2.93% | [14] 1.51% | [15] 2.37% | [16] 8.08% | [18] 8.51%
inactive: [3] 19.3% | [4] 14.1% | [5] 40% | [6] 25.2% | [10] 15.6% | [11] 17.6% | [12] 16.1% | [13] 44.4% | [17] 31.5%

C=Cc1cc[n+](CCCCCCCCCCCC)cc1
inactive: [1] 97.2% | [2] 104% | [3] 112% | [4] 108% | [5] 133% | [6] 144% | [7] 104% | [8] 110% | [9] 108% | [10] 106% | [11] 131% | [12] 116% | [13] 104% | [14] 100% | [15] 106% | [16] 97.6% | [17] 110% | [18] 104%

O=C(NNc1nc(Cl)nc(N2CCN(C(c3ccccc3)c3ccccc3)CC2)n1)c1ccccc1
active: [1] -37.4% | [3] 3.15% | [5] -16.1% | [7] -92.6% | [8] -90.5% | [12] 7.6% | [14] -40.7% | [16] -23.9% | [17] -24.5%
inactive: [2] 57.8% | [4] 88.7% | [6] 128% | [9] 36.3% | [10] 20.7% | [11] 54.8% | [13] 58.7% | [15] 82.5% | [18] 76.9%

COc1ccc(-c2nc(SC)nc(N3CCOCC3)c2C#N)cc1
inactive: [1] 78.9% | [2] 91.2% | [3] 98.1% | [4] 99.7% | [5] 100% | [6] 89.4% | [7] 85% | [8] 98.5% | [9] 98.4% | [10] 94% | [11] 72.9% | [12] 83.7% | [13] 99.3% | [14] 103% | [15] 90.6% | [16] 103% | [17] 99.7% | [18] 99.9%

COc1ccc(/C=C\c2nc3ccccc3s2)cc1OP(=O)(O)O
active: [8] 0.859% | [13] -70.4%
inactive: [1] 16.7% | [2] 22.7% | [3] 40.2% | [4] 75.4% | [5] 72.6% | [6] 84.2% | [7] 37.9% | [9] 14.8% | [10] 14.4% | [11] 41.4% | [12] 44.3% | [14] 23.2% | [15] 21.7% | [16] 25.9% | [17] 66.9% | [18] 31.4%

COc1ccc(C(=O)c2cc3c(N)c(C(=O)Nc4cccc(Br)c4C)sc3nc2C)cc1
inactive: [4] 40.6% | [5] 37.4% | [6] 23.2% | [7] 24.3% | [9] 12.4% | [11] 54.6% | [12] 33.5% | [14] 23.4% | [15] 17.5% | [17] 18.1% | [18] 11.3%
active: [1] -21.4% | [2] 8.87% | [3] 1.15% | [8] -20.1% | [10] 0.768% | [13] -10.4% | [16] 6.78%

COc1ccc(-c2ncc(-c3ccccc3)[nH]2)cc1OC
inactive: [1] 11% | [2] 89.5% | [3] 113% | [4] 113% | [5] 116% | [6] 125% | [7] 119% | [8] 103% | [9] 102% | [10] 121% | [11] 102% | [12] 240% | [13] 104% | [14] 108% | [15] 83.6% | [16] 117% | [17] 120% | [18] 105%

CC(C)C1C2=C(NCCN1C(=O)Cc1ccccc1)C(C)(C)N(Cc1ccccc1)C2=O (stereo unspecified)
inactive: [1] 106% | [2] 102% | [3] 100% | [4] 102% | [5] 104% | [6] 93.5% | [7] 98.8% | [8] 102% | [9] 103% | [10] 99% | [11] 91.8% | [12] 99.7% | [13] 99.2% | [14] 92.5% | [15] 95.3% | [16] 91.7% | [17] 101% | [18] 107%

CC(C)[N+](C)(CCOC(COc1ccccc1)COc1ccccc1)C(C)C
inactive: [1] 91.5% | [2] 49.3% | [3] 104% | [4] 104% | [5] 78.6% | [6] 105% | [7] 76.6% | [8] 75.4% | [9] 105% | [10] 107% | [11] 85.7% | [12] 80.6% | [13] 91.9% | [14] 102% | [15] 91.4% | [16] 92.2% | [17] 96.7% | [18] 83.5%

COc1cc2nc(-c3ccc(-c4nn[nH]n4)cc3)[nH]c(=O)c2cc1OC
inactive: [1] 97.8% | [2] 81.8% | [3] 105% | [4] 99.4% | [5] 115% | [6] 108% | [7] 108% | [8] 112% | [9] 110% | [10] 101% | [11] 102% | [12] 251% | [13] 105% | [14] 107% | [15] 98.9% | [16] 104% | [17] 114% | [18] 126%

CN1CCN(c2cc(F)c(NC3=C(Cl)C(=O)c4ncccc4C3=O)c(F)c2)CC1
inactive: [6] 82.7% | [10] 37.9% | [12] 80.5% | [17] 61.9% | [18] 82.4%
active: [1] -0.813% | [2] -20.7% | [3] 1.95% | [4] -59.8% | [5] -99.2% | [7] -90.4% | [8] -98.2% | [9] -16.5% | [11] -32.5% | [13] -75.8% | [14] -76.6% | [15] -58.2% | [16] -69.7%
